Results: PubChem BioAssay (Tox21)
“And” between values parts separate entries of the source, which are not always exact repeats. Equal values may be shown once. Inconclusive results are not listed. Where a call stands in place of a potency, no number is given. A structure can be active in one record and inactive in another. The source made the active and inactive calls. Unless noted, calls follow the shape of the dose curve; as a rule, active = well fitted curve in the direction sought with a large enough effect in the repeat runs; inconclusive = weak or mixed curves; inactive = no such curve, though single readings can be large; an effect the other way counts as inactive or inconclusive.

Legend:
[1] = qHTS assay to identify small molecule antagonists of the estrogen related receptor (ERR) signaling pathway from Tox21 library - cell viability counter screen (AID 1224834); also: nearly all actives have a fitted effect of over 30% in size; also: potency is read from the fitted curve at half-maximal effect
Summary of the method: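 In this quantitative HTS format, ERR cells receive compounds in DMSO and are incubated for 17.5 h at 37 C. Live-cell protease activity is then detected with CellTiter-Fluor.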

[2] = target: Luciferin 4-monooxygenase (Photinus pyralis) (UniProt P08659); assay: qHTS assay to identify small molecule inhibitors of firefly luciferase (AID 1224835); also: series mostly up to about 120 µM; nearly all actives have a fitted effect of over 25% in size
Summary of the method: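 Biochemical qHTS: compounds run as interplate titrations against purified firefly enzyme, with D-luciferin and ATP each at its KM concentration. Light output recorded by CCD imaging.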

[3] = qHTS assay to identify small molecule agonists of the constitutive androstane receptor (CAR) signaling pathway - cell viability counter screen (AID 1224836); also: series mostly up to about 92 µM; nearly all actives have a fitted effect of over 45% in size
Summary of the method: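 HepG2 cells stably carrying hCAR and a CYP2B6-2.2kb reporter were plated 4 h, then given compounds at 15 concentrations plus PK11195 (final 0.75 uM). After 23 h at 37 C, viability was read by CellTiter-Fluor fluorescence.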

[4] = qHTS assay to identify small molecule antagonists of the constitutive androstane receptor (CAR) signaling pathway - cell viability counter screen (AID 1224837); also: series mostly up to about 92 µM; nearly all actives have a fitted effect of over 45% in size
Summary of the method: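 In quantitative HTS format, compounds at 15 concentrations were applied to HepG2 cells double-transfected with hCAR and CYP2B6-2.2kb under 50 nM CITCO stimulation; live-cell protease activity was read after 23 hr via CellTiter-Fluor.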

[5] = qHTS assay to identify small molecule antagonists of the estrogen related receptor signaling pathway with the pleiotropic PPARgamma coactivator (PGC) from Tox21 10K library - cell viability counter screen (AID 1224840; active = well fitted cell-killing curve with a large enough effect in the repeat runs, not every such curve was filed as active; also: nearly all actives have a fitted effect of over 40% in size)
Summary of the method: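 Viability counter screen, PGC/ERR cells: 17.5 h compound exposure at 37 C, CellTiter-Fluor fluorescence endpoint.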

[6] = qHTS assay to identify small molecule antagonists of the estrogen related receptor signaling pathway with the pleiotropic PPARgamma coactivator (PGC) from Tox21 10K library (AID 1224841; call rule not given here; also: series mostly up to about 92 µM; actives are mostly falling curves and most rising ones were filed inactive; nearly all actives have a fitted effect of over 50% in size)
Summary of the method: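 In the PGC/ERR line, DMSO solutions of test chemicals are pin-delivered to 2,000 cells/well six hours after dispensing. Following eighteen hours' incubation, One-Glo reagent is added and luminescence recorded.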

[7] = qHTS assay to identify small molecule agonists of the estrogen related receptor signaling pathway with the pleiotropic PPARgamma coactivator (PGC) from Tox21 10K library (AID 1224842); also: nearly all actives have a fitted effect of over 15% in size
Summary of the method: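 PGC/ERR reporter cell line, 2,000 cells per well, incubated 6 h at 37 C before 23 nL compound in DMSO was added. After 18 h at 37 C, One-Glo luminescence read following 30 min at room temperature.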

[8] = target: Thyrotropin receptor (Homo sapiens) (UniProt P16473); assay: qHTS assay to identify small molecule agonists of the thyroid stimulating hormone receptor (TSHR) signaling pathway (AID 1224843; calls by dose curve; also: nearly all actives have a fitted effect of over 45% in size)
Summary of the method: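 Agonist-mode screen: TSHR HEK293 cells received test chemicals for half an hour at room temperature, then HTRF cAMP detection reagents for one hour prior to fluorescence measurement. Each chemical ran as a 15-concentration series, triplicated.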

[9] = target: Nuclear receptor subfamily 1 group I member 3 (Homo sapiens) (UniProt Q14994); assay: qHTS assay to identify small molecule antagonists of the constitutive androstane receptor (CAR) signaling pathway (AID 1224838); also: nearly all actives have a fitted effect of over 40% in size
Summary of the method: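 CITCO-stimulated (50 nM final) HepG2 cells stably transfected with hCAR and CYP2B6-2.2kb luciferase were exposed to compounds at 15 concentrations for 24 h at 37 C/5% CO2. A luciferase reagent was added and luminescence recorded after 30 min.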

[10] = target: Nuclear receptor subfamily 1 group I member 3 (Homo sapiens) (UniProt Q14994); assay: qHTS assay to identify small molecule agonists of the constitutive androstane receptor (CAR) signaling pathway (AID 1224839);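 also: HepG2 cells stably carrying human CAR and a CYP2B6 luciferase reporter; series mostly up to about 92 µM; nearly all actives have a fitted effect of over 15% in size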
Summary of the method: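 HepG2 cells stably expressing hCAR and a CYP2B6-2.2kb luciferase reporter were treated with compounds at 15 concentrations plus 0.75 uM PK11195 (final) for 24 h at 37 C; luminescence was read after ONE-Glo addition.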

Sequence of Thyrotropin receptor (Homo sapiens) (P16473 whole entry, looked up): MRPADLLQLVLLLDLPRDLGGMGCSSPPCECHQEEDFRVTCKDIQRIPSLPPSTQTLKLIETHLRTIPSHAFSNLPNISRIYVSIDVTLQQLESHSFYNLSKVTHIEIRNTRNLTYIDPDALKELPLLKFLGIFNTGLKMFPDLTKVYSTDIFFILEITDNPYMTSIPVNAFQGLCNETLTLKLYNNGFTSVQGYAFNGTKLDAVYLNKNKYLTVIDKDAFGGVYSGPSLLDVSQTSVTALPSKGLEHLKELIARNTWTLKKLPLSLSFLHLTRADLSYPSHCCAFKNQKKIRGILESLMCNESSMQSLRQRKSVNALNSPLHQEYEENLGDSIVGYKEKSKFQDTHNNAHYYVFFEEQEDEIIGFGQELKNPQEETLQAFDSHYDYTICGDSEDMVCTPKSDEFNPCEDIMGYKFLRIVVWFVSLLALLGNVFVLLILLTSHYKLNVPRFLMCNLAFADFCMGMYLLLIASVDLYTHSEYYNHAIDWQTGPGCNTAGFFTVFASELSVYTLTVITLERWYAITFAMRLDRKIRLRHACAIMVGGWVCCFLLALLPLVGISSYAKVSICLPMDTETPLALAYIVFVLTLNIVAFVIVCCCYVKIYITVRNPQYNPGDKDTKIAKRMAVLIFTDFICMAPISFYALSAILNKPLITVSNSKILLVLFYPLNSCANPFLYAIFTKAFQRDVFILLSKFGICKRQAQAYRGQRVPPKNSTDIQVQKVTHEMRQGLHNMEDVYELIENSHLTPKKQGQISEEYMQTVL
Sequence of Luciferin 4-monooxygenase (Photinus pyralis) (P08659 whole entry, looked up): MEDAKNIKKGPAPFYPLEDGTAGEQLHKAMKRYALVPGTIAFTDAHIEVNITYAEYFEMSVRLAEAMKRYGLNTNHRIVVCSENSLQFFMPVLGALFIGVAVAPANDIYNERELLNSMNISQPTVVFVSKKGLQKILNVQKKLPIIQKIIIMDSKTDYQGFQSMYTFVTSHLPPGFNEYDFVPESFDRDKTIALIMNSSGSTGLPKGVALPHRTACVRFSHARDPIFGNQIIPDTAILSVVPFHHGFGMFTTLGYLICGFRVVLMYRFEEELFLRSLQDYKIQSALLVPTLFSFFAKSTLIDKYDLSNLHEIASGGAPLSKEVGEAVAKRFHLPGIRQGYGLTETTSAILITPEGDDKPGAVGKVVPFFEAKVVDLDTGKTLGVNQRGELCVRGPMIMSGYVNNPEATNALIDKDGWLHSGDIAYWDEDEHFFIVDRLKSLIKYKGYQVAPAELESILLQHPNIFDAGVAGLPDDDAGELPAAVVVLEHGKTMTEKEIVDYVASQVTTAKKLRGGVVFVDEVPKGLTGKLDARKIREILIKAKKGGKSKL
Sequence of Nuclear receptor subfamily 1 group I member 3 (Homo sapiens) (Q14994 whole entry, looked up): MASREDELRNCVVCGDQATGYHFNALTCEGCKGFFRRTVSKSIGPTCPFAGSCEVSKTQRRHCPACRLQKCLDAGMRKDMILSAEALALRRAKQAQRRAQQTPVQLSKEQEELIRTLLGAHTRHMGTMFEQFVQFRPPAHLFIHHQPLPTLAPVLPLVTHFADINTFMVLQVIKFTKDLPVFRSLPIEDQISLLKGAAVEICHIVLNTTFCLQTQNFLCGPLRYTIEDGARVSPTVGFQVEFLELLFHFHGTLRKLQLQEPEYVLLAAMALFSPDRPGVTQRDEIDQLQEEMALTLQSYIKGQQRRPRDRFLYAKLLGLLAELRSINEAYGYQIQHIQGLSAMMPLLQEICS

Structure (SMILES)	Potency [1]	Potency [2]	Potency [3]	Potency [4]	Potency [5]	Potency [6]	Potency [7]	Potency [8]	Potency [9]	Potency [10]
CN=C(NC#N)NCCSCc1nc[nH]c1C	inactive	inactive	inactive	inactive	inactive	inactive	inactive	inactive		
Cc1nnc(NS(=O)(=O)c2ccc(N)cc2)s1	inactive	inactive	inactive	inactive	inactive			inactive		
O=C1C(N(CO)C(=O)NCO)N(CO)C(=O)N1CO (stereo unspecified)	inactive	inactive		inactive				inactive	inactive	inactive
Cc1ccc([N+](=O)[O-])cc1N	inactive	inactive		inactive	inactive			inactive	inactive	inactive
CCCCCCCCO	inactive	inactive		inactive	inactive			inactive	inactive	inactive
OC[C@H]1O[C@@H](Oc2ccc(O)cc2)[C@H](O)[C@@H](O)[C@@H]1O	inactive	inactive	inactive	inactive	inactive	inactive	inactive	inactive		
CCCOCC(C)O (stereo unspecified)	inactive	inactive	inactive	inactive		inactive	inactive	inactive		
C[n+]1ccn(CCO)c1	inactive	inactive	inactive	inactive	inactive	inactive	inactive			
O=Cc1ccc(CO)o1	inactive	inactive		inactive	inactive	inactive	inactive	inactive	inactive	
CC(=O)CC(=O)N(C)C	inactive	inactive	inactive	inactive				inactive		
CCCCCC(C)=O	inactive	inactive		inactive	inactive	inactive	inactive		inactive	inactive
Cc1ccc(C(C)C)cc1	inactive	inactive	inactive	inactive				inactive		
CCc1cccc(CC)c1N	inactive	inactive		inactive				inactive	inactive	inactive
Cc1ccncc1	inactive	inactive	inactive	inactive	inactive			inactive		
OC1CCCCC1	inactive	inactive	inactive	inactive	inactive					
C1CCCNCC1	inactive	inactive	inactive	inactive	inactive	inactive	inactive	inactive		
CC(=O)OC(C)(C)C1CC=C(C)CC1 (stereo unspecified)	inactive	inactive	inactive	inactive	inactive	inactive	inactive	inactive		
N#CCC(=O)O	inactive	inactive		inactive	inactive	inactive	inactive	inactive	inactive	
CN1Cc2c(N)cccc2C(c2ccccc2)C1 (stereo unspecified)	inactive	inactive	inactive	inactive	inactive			inactive		
Brc1ccc(Oc2ccc(Br)cc2)cc1	inactive	inactive		inactive	inactive			inactive	inactive	inactive
Cc1cc(C)c(O)c(C)c1	inactive	inactive	inactive	inactive	inactive	inactive	inactive	inactive		
CC[N+](CC)(CC(=O)Nc1c(C)cccc1C)Cc1ccccc1	inactive	inactive	inactive	inactive				inactive		
COc1ccc(N)c(OC)c1	inactive and 54.5 µM (active)	inactive	inactive	inactive	inactive			inactive		
O=C(O)C1=NN(c2ccc(S(=O)(=O)O)cc2)C(=O)C1	inactive	inactive	inactive	inactive				inactive		
CC(C=O)Cc1ccc(C(C)(C)C)cc1 (stereo unspecified)	inactive		inactive	inactive		inactive	inactive	inactive		
CCCCCCC(=O)O	inactive	inactive		inactive		inactive	inactive	inactive		inactive
CCN(CC)CCNC(=O)c1ccc(N)cc1	inactive	inactive		inactive				inactive		
COC(=O)OC	inactive		inactive	inactive	inactive	inactive	inactive	inactive	inactive	inactive
